Assay results as given in the supplement of paper PMC10849652.
The full data set covers some 8,800 targets. This sample favours those with a hit. About 0.5% of all pairs of compound and target were hits.

Tests used:
Assay in all cases: log2 fold change, soluble protein after heating vs DMSO (PISA); higher = thermal stabilisation; K562 lysate, 10 uM; active = over 0.2 and 3.5 SD of the protein, either way, in both replicates (recomputed)
[1] = compound: C1=CC=C(C=C1)[C@H](COC2=CC3=C(C=C2)NC(=O)N3)NC(=O)C4=CC=CN(C4=O)CC5=CC(=C(C=C5)F)F
In short: (§1)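 The values are log-two fold changes in thermal stability compared with solvent controls and come from duplicates. They were obtained by TMTpro 16plex LC-MS/MS, with channel sums equalised, on the supernatant after 21,000xg for 90 min. That supernatant came from crude K562 extract at 1 mg/mL protein treated with 10 μM compound for 30 min, heated for 3 min across 48°C-58°C, pooled and brought to 0.5% NP-40 at 4°C.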

[2] = compound: CC1=C(SC2=C1C(=N[C@H](C3=NN=C(N32)C)CC(=O)N)C4=CC=C(C=C4)Cl)C
In short: as §1

[3] = compound: CC1=C2C(=CC=C1)N=C(N(C2=O)C3=CC=CC=C3C)CN4C=NC5=C(N=CN=C54)N
In short: as §1

[4] = compound: Cc1sc2c(c1C)C(c1ccc(Cl)cc1)=N[C@@H](CC(=O)OC(C)(C)C)c1nnc(C)n1-2
In short: as §1

[5] = compound: c1ccc([C@@H]2C[C@H]2NC2CCNCC2)cc1
In short: as §1

Measured: log2 fold change

HDAC2 (UniProt Q92769)
Sequence of UniProt Q92769 (Q92769 whole entry, looked up): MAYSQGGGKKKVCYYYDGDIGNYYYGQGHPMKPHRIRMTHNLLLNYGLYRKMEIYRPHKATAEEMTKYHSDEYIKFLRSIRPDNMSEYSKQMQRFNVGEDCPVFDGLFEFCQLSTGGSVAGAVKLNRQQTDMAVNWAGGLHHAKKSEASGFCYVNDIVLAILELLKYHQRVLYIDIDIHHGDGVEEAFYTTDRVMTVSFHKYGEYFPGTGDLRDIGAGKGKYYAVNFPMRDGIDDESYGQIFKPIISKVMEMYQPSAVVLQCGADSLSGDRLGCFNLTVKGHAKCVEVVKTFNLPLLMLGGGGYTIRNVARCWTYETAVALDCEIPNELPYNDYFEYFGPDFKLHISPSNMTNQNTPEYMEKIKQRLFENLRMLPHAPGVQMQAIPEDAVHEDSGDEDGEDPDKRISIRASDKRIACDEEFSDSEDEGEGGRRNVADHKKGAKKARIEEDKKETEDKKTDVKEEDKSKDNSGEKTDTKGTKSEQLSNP
inactive: [1] 0.004 | [2] 0.002 | [3] -0.017 | [4] 0.02 | [5] -0.004

GSTM4 (UniProt Q03013)
Sequence of UniProt Q03013 (Q03013 whole entry, looked up): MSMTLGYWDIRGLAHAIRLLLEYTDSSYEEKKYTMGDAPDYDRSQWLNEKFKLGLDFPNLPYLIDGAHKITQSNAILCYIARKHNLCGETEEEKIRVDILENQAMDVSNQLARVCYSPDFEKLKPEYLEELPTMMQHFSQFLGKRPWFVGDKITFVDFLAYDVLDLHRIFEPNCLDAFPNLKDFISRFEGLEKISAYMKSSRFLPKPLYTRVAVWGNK
inactive: [1] -0.04 | [2] -0.053 | [3] 0.03 | [4] 0.09 | [5] -0.016

GLUD2 (UniProt P49448)
Sequence of UniProt P49448 (P49448 whole entry, looked up): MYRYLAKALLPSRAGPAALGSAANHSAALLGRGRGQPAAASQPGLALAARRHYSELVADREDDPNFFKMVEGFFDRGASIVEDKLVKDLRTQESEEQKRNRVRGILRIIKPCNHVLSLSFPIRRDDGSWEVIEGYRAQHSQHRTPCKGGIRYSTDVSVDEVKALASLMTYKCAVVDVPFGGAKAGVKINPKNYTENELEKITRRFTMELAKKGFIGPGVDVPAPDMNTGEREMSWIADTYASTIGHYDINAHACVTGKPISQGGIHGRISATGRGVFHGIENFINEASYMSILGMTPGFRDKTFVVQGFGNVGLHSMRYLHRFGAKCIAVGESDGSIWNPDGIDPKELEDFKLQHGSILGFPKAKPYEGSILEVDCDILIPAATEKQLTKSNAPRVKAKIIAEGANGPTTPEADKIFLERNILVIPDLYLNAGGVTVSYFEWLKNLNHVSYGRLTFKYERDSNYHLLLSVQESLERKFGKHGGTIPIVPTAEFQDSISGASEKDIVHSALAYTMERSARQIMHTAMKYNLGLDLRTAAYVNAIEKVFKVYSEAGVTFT
inactive: [1] -0.001 | [2] 0.031 | [3] 0.265 | [4] 0.019 | [5] 0.022

HMGB2 (UniProt P26583)
Sequence of UniProt P26583 (P26583 whole entry, looked up): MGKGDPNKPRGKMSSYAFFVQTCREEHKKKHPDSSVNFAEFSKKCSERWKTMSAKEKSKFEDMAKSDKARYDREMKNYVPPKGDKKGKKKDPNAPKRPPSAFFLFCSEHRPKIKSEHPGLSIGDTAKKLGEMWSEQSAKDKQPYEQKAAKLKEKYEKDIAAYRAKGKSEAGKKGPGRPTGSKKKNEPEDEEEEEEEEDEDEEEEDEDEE
inactive: [1] 0.022 | [2] -0.069 | [3] -0.03 | [4] 0.036 | [5] 0.161

IMPDH2 (UniProt H0Y4R1)
inactive: [1] -0.048 | [2] 0 | [3] -0.077 | [4] -0.018 | [5] -0.203

HLTF (UniProt Q14527)
Sequence of UniProt Q14527 (Q14527 whole entry, looked up): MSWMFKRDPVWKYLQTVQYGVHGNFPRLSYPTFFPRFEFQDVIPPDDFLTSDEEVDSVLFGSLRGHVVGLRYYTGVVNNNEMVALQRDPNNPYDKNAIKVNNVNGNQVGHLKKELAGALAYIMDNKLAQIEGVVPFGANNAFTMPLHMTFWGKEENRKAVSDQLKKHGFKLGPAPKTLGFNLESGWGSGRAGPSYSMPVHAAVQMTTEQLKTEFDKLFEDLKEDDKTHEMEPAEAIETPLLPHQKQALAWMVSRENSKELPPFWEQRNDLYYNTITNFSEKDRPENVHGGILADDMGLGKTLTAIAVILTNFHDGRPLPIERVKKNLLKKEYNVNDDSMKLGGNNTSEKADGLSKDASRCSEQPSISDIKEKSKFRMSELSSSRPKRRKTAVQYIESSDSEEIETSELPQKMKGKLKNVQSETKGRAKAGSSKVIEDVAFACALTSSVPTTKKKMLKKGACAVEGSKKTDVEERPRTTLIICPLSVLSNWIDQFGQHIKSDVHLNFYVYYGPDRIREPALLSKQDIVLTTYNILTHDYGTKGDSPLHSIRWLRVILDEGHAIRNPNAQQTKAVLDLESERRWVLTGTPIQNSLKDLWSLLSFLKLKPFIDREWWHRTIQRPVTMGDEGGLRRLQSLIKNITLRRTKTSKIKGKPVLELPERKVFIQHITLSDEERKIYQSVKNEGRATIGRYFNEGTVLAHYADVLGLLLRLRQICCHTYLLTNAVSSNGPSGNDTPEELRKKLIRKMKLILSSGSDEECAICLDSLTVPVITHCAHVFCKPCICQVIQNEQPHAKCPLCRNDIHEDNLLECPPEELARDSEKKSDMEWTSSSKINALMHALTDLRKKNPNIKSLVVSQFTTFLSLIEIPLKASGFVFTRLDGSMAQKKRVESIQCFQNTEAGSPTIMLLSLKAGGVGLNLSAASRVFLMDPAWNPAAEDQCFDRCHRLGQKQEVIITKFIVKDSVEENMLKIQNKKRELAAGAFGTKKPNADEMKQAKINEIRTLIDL
inactive: [1] -0.053 | [2] -0.006 | [3] -0.065 | [4] 0.028 | [5] 0.011

HMBOX1 isoform 5 (UniProt Q6NT76)
inactive: [1] 0.016 | [2] -0.008 | [3] 0.055 | [4] 0.027 | [5] -0.114

GNE isoform 2 (UniProt Q9Y223)
Sequence of UniProt Q9Y223 (Q9Y223 whole entry, looked up): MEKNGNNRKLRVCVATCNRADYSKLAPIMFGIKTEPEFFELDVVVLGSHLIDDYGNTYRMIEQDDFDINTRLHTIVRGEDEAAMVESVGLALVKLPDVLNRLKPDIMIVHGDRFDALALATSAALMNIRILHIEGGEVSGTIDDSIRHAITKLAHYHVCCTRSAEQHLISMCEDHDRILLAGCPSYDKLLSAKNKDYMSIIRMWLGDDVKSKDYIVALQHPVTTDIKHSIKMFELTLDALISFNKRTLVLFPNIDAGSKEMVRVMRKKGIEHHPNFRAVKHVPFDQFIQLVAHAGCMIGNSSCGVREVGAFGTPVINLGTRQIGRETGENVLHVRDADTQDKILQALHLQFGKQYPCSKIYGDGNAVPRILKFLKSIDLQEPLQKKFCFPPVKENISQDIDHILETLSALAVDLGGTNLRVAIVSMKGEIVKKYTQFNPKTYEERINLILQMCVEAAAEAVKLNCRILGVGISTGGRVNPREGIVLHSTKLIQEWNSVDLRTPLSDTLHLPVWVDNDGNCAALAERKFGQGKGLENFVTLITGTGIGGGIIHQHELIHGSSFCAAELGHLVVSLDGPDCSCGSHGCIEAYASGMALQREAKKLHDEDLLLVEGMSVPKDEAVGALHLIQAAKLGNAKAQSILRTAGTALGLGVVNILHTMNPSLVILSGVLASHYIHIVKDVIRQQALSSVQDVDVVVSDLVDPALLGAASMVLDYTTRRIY
inactive: [1] -0.072 | [2] 0.006 | [3] 0.023 | [4] 0.007 | [5] 0.06

HADHB (UniProt P55084)
inactive: [1] 0.053 | [2] 0.021 | [3] 0.105 | [4] 0.167 | [5] -0.048

IRAK4 (UniProt Q9NWZ3)
Sequence of UniProt Q9NWZ3 (Q9NWZ3 whole entry, looked up): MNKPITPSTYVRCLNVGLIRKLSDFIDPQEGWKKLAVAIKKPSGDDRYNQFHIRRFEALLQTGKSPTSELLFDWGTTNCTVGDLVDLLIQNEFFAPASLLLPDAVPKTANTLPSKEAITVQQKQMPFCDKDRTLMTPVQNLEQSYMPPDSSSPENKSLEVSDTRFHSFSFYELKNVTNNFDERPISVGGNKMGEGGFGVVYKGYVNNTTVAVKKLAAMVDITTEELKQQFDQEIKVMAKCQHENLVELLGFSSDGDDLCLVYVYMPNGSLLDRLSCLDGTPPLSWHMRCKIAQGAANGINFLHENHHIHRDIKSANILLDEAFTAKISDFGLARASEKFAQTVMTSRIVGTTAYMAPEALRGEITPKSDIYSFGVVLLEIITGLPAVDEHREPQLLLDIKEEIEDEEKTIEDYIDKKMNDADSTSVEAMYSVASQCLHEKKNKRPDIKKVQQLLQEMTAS
inactive: [1] -0.02 | [2] -0.014 | [3] 0.022 | [4] -0.08 | [5] -0.024

HAUS4 (UniProt Q9H6D7)
Sequence of UniProt Q9H6D7 (Q9H6D7 whole entry, looked up): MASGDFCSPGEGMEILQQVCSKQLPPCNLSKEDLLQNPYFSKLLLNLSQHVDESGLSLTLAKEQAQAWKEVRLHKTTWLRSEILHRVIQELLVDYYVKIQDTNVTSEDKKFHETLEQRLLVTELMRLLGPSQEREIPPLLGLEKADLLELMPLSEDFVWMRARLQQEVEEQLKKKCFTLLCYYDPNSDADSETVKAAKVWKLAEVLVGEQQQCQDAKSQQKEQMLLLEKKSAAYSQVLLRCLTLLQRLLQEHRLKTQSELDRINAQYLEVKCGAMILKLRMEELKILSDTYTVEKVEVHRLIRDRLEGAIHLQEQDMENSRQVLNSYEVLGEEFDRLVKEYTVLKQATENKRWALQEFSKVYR
inactive: [1] -0.009 | [2] -0.043 | [3] 0.019 | [4] 0.019 | [5] 0.02

HSPA8 (UniProt P11142)
Sequence of UniProt P11142 (P11142 whole entry, looked up): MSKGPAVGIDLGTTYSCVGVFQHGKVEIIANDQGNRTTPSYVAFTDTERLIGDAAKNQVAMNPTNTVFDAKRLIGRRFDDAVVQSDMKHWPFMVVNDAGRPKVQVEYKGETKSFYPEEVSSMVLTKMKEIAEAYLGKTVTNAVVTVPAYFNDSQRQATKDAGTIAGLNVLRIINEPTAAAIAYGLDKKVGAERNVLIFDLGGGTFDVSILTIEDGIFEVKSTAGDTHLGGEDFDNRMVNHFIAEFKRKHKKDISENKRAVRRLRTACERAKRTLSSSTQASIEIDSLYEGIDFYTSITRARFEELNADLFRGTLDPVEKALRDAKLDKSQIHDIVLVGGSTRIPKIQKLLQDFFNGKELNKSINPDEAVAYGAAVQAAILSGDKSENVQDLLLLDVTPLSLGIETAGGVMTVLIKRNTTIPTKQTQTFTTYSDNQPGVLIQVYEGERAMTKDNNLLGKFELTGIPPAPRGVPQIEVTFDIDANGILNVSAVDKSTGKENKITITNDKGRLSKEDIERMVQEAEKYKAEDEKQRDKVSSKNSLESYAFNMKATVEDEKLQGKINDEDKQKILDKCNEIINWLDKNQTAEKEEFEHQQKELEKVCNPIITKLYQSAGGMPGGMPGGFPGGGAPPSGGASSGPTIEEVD
inactive: [1] 0.002 | [2] -0.014 | [3] -0.004 | [4] -0.004 | [5] 0.006
